Test results as given in PubChem BioAssay AID485273 (Sanford-Burnham Center for Chemical Genomics, 2010).
The whole screen tested about 330,000 compounds, of which about 1,500 (0.45%) were called active. Cut-off read from the data, not from the text of the source: active = inhibition above about 45% (passing the limit was not always enough); inconclusive = no clear call, values can overlap the other calls. The full list was thinned out, with actives kept by preference.

target: Ubiquitin-conjugating enzyme E2 N (Homo sapiens) (UniProt P61088); assay: blockers of UBC13 ubiquitin chain synthesis – biochemical, TR-FRET, uHTS, primary screen (AID 485273); details: UBC13 polyubiquitin chain formation, at 20 µM, stronger effect = higher value
Sequence (P61088 whole entry, looked up): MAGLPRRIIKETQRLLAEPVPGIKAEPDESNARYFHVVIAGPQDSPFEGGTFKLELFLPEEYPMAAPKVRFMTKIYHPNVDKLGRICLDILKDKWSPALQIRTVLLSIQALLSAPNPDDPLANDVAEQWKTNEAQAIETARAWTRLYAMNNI

Row | SMILES | inhibition
1 | CN1CCN(CCCNC(=O)c2ccc(/C=C3\Oc4ccccc4N(Cc4ccc(Cl)cc4)C3=O)cc2)CC1 | 80.8% (active)
2 | CCOC(=O)[C@@H]1[C@H]2COc3cc(OC)ccc3[C@@H]2N2C(=O)N(c3cccc(C)c3)C(=O)[C@@]12C | -7.1% (inactive)
3 | CC(=O)Nc1ccc(NC(=O)c2sc3nc4c(c(-c5ccc(C)cc5)c3c2N)CCC4)cc1 | 54% (active)
4 | Cc1cc(C)c(S(=O)(=O)c2ccccc2)c(OC(=O)c2c(F)cccc2Cl)n1 | 2.7% (inactive)
5 | Cc1cccc(N2CCN(C(C)C(=O)N3CCc4ccccc43)CC2)c1C (stereo not drawn) | -1.5% (inactive)
6 | COc1cccc(Cn2cnc3c([N+](=O)[O-])c(C)c(C)cc32)c1 | 60.4% (active)
7 | O/N=C(\C[n+]1ccccc1)c1ccc(Br)cc1 | -4.7% (inactive)
8 | O=[N+]([O-])c1cccc(S(=O)(=O)NCc2ccccn2)c1 | -12.9% (inactive)
9 | Cn1c(CCC(=O)OCC(=O)NCc2ccccc2Cl)nc(=O)c2ccccc21 | 2.8% (inactive)
10 | O=C(CCC(=O)c1ccccc1)NCc1cccc(C(F)(F)F)c1 | -0.5% (inactive)
11 | Cc1nnc(SC(C)C(=O)Nc2ccc(S(=O)(=O)NC3CCCCC3)cc2)s1 (stereo not drawn) | -0.1% (inactive)
12 | c1ccc(C2CNCc3c2ccc2ccccc32)cc1 (stereo not drawn) | 21.7% (inactive)
13 | CCN(CC(=O)Nc1cc(Cl)ccc1C)C(=O)CSCc1ccc(C)cc1 | 0.3% (inactive)
14 | O=C(CCn1c(=O)oc2ccccc21)Nc1ccon1 | -0.5% (inactive)
15 | CCN(CC)CCC(c1ccc2c(c1)OCO2)c1c(OC)cc(OC)c2c(-c3ccccc3)cc(=O)oc12 (stereo not drawn) | 32.1% (inactive)
16 | O=C(NCCCN1CCOCC1)c1ccc2c(c1)N(Cc1cccc(F)c1)C(=O)c1ccccc1S2 | 13.3% (inactive)
17 | COc1ccc(C(F)(F)F)cc1N/C=C\c1nnnn1-c1ccc(C)cc1 | 4.1% (inactive)
18 | CC1CCCN(C(C(=O)Nc2ccc(C(C)C)cc2)c2ccc3c(c2)OCO3)C1 (stereo not drawn) | 9% (inactive)
19 | Cn1c(SCC(=O)C(C)(C)C)nnc1-c1ccccn1 | 2.2% (inactive)
20 | O=C(CCc1c[nH]c2ccccc12)NCCOc1ccccc1 | -4.4% (inactive)
21 | Cc1cccc(C)c1OCC(O)CN1CCCCC1 (stereo not drawn) | 11.2% (inactive)
22 | COc1ccc(C(=O)N(C)CC(O)c2ccccc2)cc1OC1CCN(C(C)=O)CC1 (stereo not drawn) | -0.4% (inactive)
23 | CCN1C(=NCC(C)C)N[C@@H](CCc2ccccc2)[C@H](C(=O)NCC(C)C)[C@H]1C | 15.8% (inactive)
24 | Cc1cccc(C(=O)OC(C)CN2CCN(C)CC2)c1 (stereo not drawn) | 9.9% (inactive)

Row | SMILES | inhibition
25 | Cc1cc([N+](=O)[O-])c(NC2CCCCC2)c([N+](=O)[O-])c1 | -28.1% (inactive)
26 | CCN(CC(=O)Nc1ccc(OC)cc1)C(=O)c1ccc(Cl)c(S(=O)(=O)N2CCCC2)c1 | 8.9% (inactive)
27 | CCOC(=O)[C@H]1[C@H]2COc3cc(OC)ccc3[C@@H]2N2C(=O)N(c3ccc(Br)cc3)C(=O)[C@@]12C | -15% (inactive)
28 | CC(C)(C)NC(=O)C(c1ccc(Cl)cc1)N(CCO)C(=O)c1snc(C(N)=O)c1N (stereo not drawn) | 5.2% (inactive)
29 | CCCCCCCCCCOC(=O)Cn1c(COc2cccc(OC)c2)[n+](C)c2ccccc21 | 58.1% (active)
30 | OCC1(CCOc2ccccc2)CCN(Cc2cn[nH]c2-c2ccccc2)CC1 | 2.5% (inactive)
31 | O=c1c2c(ncn1Cc1ccccc1)nc1n2CCC1 | 1.8% (inactive)
32 | C#CCOCCOCCOCCNc1nc(N2CCN(C(=O)C([C@@H](C)O)n3cc([C@@H](N)CCCCN)nn3)CC2)nc(N2CCN(C(=O)[C@H](CCCCN)n3cc(CN)nn3)CC2)n1 (stereo partly drawn) | 107% (active)
33 | COCCNC(=O)C(c1ccc(C)o1)N(Cc1cccs1)C(=O)c1snc(C(N)=O)c1N (stereo not drawn) | 4.7% (inactive)
34 | CCCCC(=O)Nc1ccc(C(=O)Nc2cc(C(F)(F)F)ccc2Cl)cc1 | -15% (inactive)
35 | CCn1ncc(CNC(=O)C2(C)CC2(Br)Br)c1C (stereo not drawn) | -4.3% (inactive)
36 | CC1(C)CC(=O)C(C2=NC(C)(C)Cc3ccccc32)=C(O)C1 | -11% (inactive)
37 | CCOc1ccc(-n2c(N)c(C(=O)NCC3CCCO3)sc2=S)cc1 (stereo not drawn) | 3.2% (inactive)
38 | CCn1ccnc1CN1CCCC(C(=O)c2ccc3c4c(cccc24)CC3)C1 (stereo not drawn) | 19.1% (inactive)
39 | C#CCOCCOCCOCCNc1nc(N2CCN(C(=O)[C@H](CCCCN)n3cc(CCC(=O)O)nn3)CC2)nc(N2CCN(C(=O)[C@H](CCCCN)n3cc(CC(C)O)nn3)CC2)n1 (stereo partly drawn) | 2% (inactive)
40 | CCn1c(CNC(=O)c2cc(OC)c(OC)c(OC)c2)cc2cc(C)ccc21 | 5.6% (inactive)
41 | CC(C)(CCl)C(=O)Nc1ccc(Sc2ccc(F)cc2)cc1 | 7.4% (inactive)
42 | COC(=O)c1cc(N2CCNCC2)nc2ccccc12 | 17.5% (inactive)
43 | C#CCOCCOCCOCCNc1nc(N2CCN(C(=O)[C@H](C(C)C)n3cc(CCO)nn3)CC2)nc(N2CCN(C(=O)[C@H]([C@@H](C)CC)n3cc(CCCN=C(N)N)nn3)CC2)n1 | 19.7% (inactive)
44 | CC1CN(C(=O)CCC(=O)NCc2cccnc2)c2ccccc2O1 (stereo not drawn) | 2.3% (inactive)
45 | c1ccc(C[C@H]2CNCCN2CCC23CC4CC(CC(C4)C2)C3)cc1 | 55.8% (active)
46 | CC(=O)N1C(=O)/C(=C2\SC(=S)N(NC(=O)c3ccc(O)cc3)C2=O)c2ccccc21 | -62.3% (inactive)
47 | O=C(N/N=C/c1ccccn1)c1ccc(S(=O)(=O)N2CCCCCC2)cc1 | -2.2% (inactive)
48 | CC(C)(C)c1ccc(S(=O)(=O)N2CCN(C(=O)c3ccc4c(c3)C(=O)N(Cc3ccncc3)C4=O)CC2)cc1 | 6.4% (inactive)

Row | SMILES | inhibition
49 | O=C(Nc1ccc([N+](=O)[O-])cc1)OCCc1ccccn1 | -7.9% (inactive)
50 | CC(OC(=O)CNC(=O)c1ccco1)C(=O)Nc1ccc(Cl)cn1 (stereo not drawn) | -3.2% (inactive)
51 | C#CCOCCOCCOCCNc1nc(N2CCN(C(=O)[C@H](CCCN=C(N)N)n3cc(C(N)[C@@H](C)CC)nn3)CC2)nc(N2CCN(C(=O)[C@H](CO)n3cc([C@@H](N)C(C)C)nn3)CC2)n1 (stereo partly drawn) | 33.1% (inactive)
52 | Cc1c(C(=O)N2CCN(c3ccc(F)cc3)CC2)oc2c1C(=O)CCC2 | 3.2% (inactive)
53 | CCOc1ccccc1N1CN(Cc2ccccc2)CNC1=S | -1.7% (inactive)
54 | Cc1ccc(-c2noc(CCC(=O)Nc3ccccc3N3CCN(C)CC3)n2)cc1 | 71.9% (active)
55 | C=CCN1C(=O)C(Cc2ccc(OCC)cc2)SC1=Nc1ccc(C(=O)O)cc1 (stereo not drawn) | 7.8% (inactive)
56 | COc1ccnc2c1c(=O)n(Cc1cccc(F)c1)c(=O)n2C | 48.2% (active)
57 | C#CCOCCOCCOCCNc1nc(N2CCN(C(=O)Cn3cc(CCCCN)nn3)CC2)nc(N2CCN(C(=O)[C@H](CCCCN)n3cc(CCC(=O)O)nn3)CC2)n1 | 3.6% (inactive)
58 | OCCn1c(-c2ccccc2)csc1=Nc1ccccc1 | -10.7% (inactive)
59 | COc1c(O)cc2oc(-c3ccc(O)c(O)c3)cc(=O)c2c1O | -3.7% (inactive)
60 | CC(=O)c1ccc(S(=O)(=O)Nc2ccc(C(=O)NCC(c3ccccc3)N(C)C)cc2)cc1 (stereo not drawn) | 1.5% (inactive)
61 | C#CCOCCOCCOCCNc1nc(N2CCN(C(=O)[C@H](C(C)C)n3cc(CCO)nn3)CC2)nc(N2CCN(C(=O)[C@H](C(C)C)n3cc(CCO)nn3)CC2)n1 | -11.8% (inactive)
62 | COc1ccc(-c2sc3ccc(OC)cc3c2C#Cc2ccccn2)cc1 | 29.9% (inactive)
63 | COCCCNC(=O)Cn1cc(C(=O)C2CC2)c2ccccc21 | 11.8% (inactive)
64 | Cc1ccccc1CCNC(=O)C1CCC(=O)N(Cc2ccc(Cl)cc2)C1 (stereo not drawn) | 1.4% (inactive)
65 | COc1ccc(-n2nnnc2CNC(=O)c2ccc3ccccc3c2)cc1 | -2.4% (inactive)
66 | CC(C)(C)c1nnc(N/N=C/c2ccc(O)cc2)n(N)c1=O | -10.3% (inactive)
67 | C#CCOCCOCCOCCNc1nc(N2CCN(C(=O)CCCCCCCCCCNC(=O)[C@H](CCCCN)n3cc(C)nn3)CC2)nc(N2CCN(C(=O)CCCCCCCCCCNC(=O)[C@H](CO)n3cc(CCCSC)nn3)CC2)n1 | 121% (active)
68 | CCOC(=O)C1CCN(Cc2coc3ccc(Cl)cc3c2=O)CC1 | -15.5% (inactive)
69 | O=C(CCCCCn1c(=O)[nH]c2ccccc2c1=O)NCCc1c[nH]c2ccccc12 | 58.3% (active)
70 | COc1ccc(C(C(=O)NC2CCCCC2)N(C(=O)c2snc(C(N)=O)c2N)c2ccccc2OC)cc1 (stereo not drawn) | 8.5% (inactive)
71 | C#CCOCCOCCOCCNc1nc(N2CCN(C(=O)CCCCCCCCCCNC(=O)[C@H]([C@@H](C)CC)n3cc(CCCCN=C(N)N)nn3)CC2)nc(N2CCN(C(=O)CCCCCCCCCCNC(=O)[C@H](CO)n3cc(CCCSC)nn3)CC2)n1 | 121% (active)
72 | CCN(CC)C(=O)N(CC)Cc1ccccc1 | 6.4% (inactive)

Row | SMILES | inhibition
73 | C#CCNC(=O)C1=C[C@@H](c2ccccc2)[C@H](CCCO)[C@@H](OCC)O1 | 0.9% (inactive)
74 | O=C(c1ccccc1)N1CCN(C(=O)c2cc3nc(-c4ccccc4)cc(C(F)(F)F)n3n2)CC1 | 2.2% (inactive)
75 | OC(CNCC1CCCO1)Cn1c2ccc(Br)cc2c2cc(Br)ccc21 (stereo not drawn) | 57.5% (active)
76 | Cc1ccc(Oc2cc(NC(=O)CCCn3nc(C)c([N+](=O)[O-])c3C)cc([N+](=O)[O-])c2)cc1 | -3.8% (inactive)
77 | Cc1nn(CCCC(=O)NCc2ccccc2Cl)c(=O)c2nccn12 | -2.4% (inactive)
78 | CC(OC(=O)CN1C(=O)C2CCCCC2C1=O)C(=O)Nc1ncc(Cl)cc1Cl (stereo not drawn) | -6.5% (inactive)
79 | OCCNc1nc(Nc2ccc(Cl)c(Cl)c2)nc2ccccc12 | 68.2% (active)
80 | CCOC(=O)c1c(S(=O)(=O)Nc2cccc(Cl)c2)c(C)n(C)c1C | -2.9% (inactive)
81 | COc1ccc(OC)c(-c2csc(NC(=O)C3=NNC(=O)CC3)n2)c1 | -3.9% (inactive)
82 | CCOC(=O)N1CCN(C(=O)Cc2ccc(-n3c(=S)[nH]c4ccccc4c3=O)cc2)CC1 | 46.3% (active)
83 | O=C(NCCc1ccc(F)cc1)c1ccc2nccnc2c1 | -9.4% (inactive)
84 | COc1cc(C(C(=O)NC2CCCC2)N(Cc2ccccc2)C(=O)c2snc(C(N)=O)c2N)ccc1O (stereo not drawn) | 13.8% (inactive)
85 | COCCCNC(=O)CC1C[C@H](C(=O)N2CCCCC2)[C@@]2(CCc3ccccc3)c3[nH]c4ccccc4c3CCN2C1=O (stereo partly drawn) | 14% (inactive)
86 | O=C(OCC1O[C@@H](OC(=O)c2cc(O)c(O)c(O)c2)[C@@H](OC(=O)c2cc(O)c(O)c(O)c2)[C@@H](OC(=O)c2cc(O)c(O)c(O)c2)[C@@H]1OC(=O)c1cc(O)c(O)c(O)c1)c1cc(O)c(O)c(O)c1 (stereo partly drawn) | 138% (active)
87 | COc1ccc2sc(-c3ccccc3OC)c(-c3ccc(OCCN4CCCC4)cc3)c2c1 | 60.6% (active)
88 | CCCn1c(SCC(=O)Nc2cccc(C(=O)OCC)c2)nnc1-c1ccoc1C | 11.9% (inactive)
89 | C=C1c2c(Cl)ccc(O)c2C(O)=C2C(=O)[C@]3(O)C(O)=C(C(N)=O)C(=O)[C@@H](N(C)C)[C@@H]3[C@@H](O)C12 (stereo partly drawn) | 57.1% (active)
90 | CC(C)NC(=O)C(c1ccc(F)cc1)N(C(=O)CCC(=O)Nc1ccccn1)c1ccccc1F (stereo not drawn) | 2.6% (inactive)
91 | Cc1ccccc1CN1C(=O)c2ccccc2Sc2ccc(C(=O)NCCCN3CCOCC3)cc21 | 15.4% (inactive)
92 | CN(C)/C=C/c1c(C#N)c(=O)ncn1Cc1ccccc1 | -4.7% (inactive)
93 | O=C(c1ccc[nH]c1=S)N1CCN(S(=O)(=O)c2ccc(Br)cc2Cl)CC1 | 1.2% (inactive)
